# Laboratory results published in PubChem BioAssay (NCATS).
# “And” between values parts separate entries of the source, which are not always exact repeats. Equal entries are not always repeated. Inconclusive results are not listed. Entries that show only a call come without a potency. The source made the active and inactive calls. Unless noted, calls come from the whole dose curve; as a rule, active = well fitted curve in the direction sought with a large enough effect; inconclusive = small, poorly fitted or top-dose-only effect, or another doubt; inactive = no such curve, though single readings can be large; an effect the other way counts as inactive or inconclusive.
# Key:
# [1] = biological target: Flap endonuclease 1 (Homo sapiens) (UniProt P39748); test: qHTS Validation Assay for the Inhibitors of Human Flap endonuclease 1 (FEN1) (AID 488816); note: potency is the fitted concentration of half-maximal effect
# Flap endonuclease 1 (Homo sapiens), sequence (P39748 whole entry, looked up): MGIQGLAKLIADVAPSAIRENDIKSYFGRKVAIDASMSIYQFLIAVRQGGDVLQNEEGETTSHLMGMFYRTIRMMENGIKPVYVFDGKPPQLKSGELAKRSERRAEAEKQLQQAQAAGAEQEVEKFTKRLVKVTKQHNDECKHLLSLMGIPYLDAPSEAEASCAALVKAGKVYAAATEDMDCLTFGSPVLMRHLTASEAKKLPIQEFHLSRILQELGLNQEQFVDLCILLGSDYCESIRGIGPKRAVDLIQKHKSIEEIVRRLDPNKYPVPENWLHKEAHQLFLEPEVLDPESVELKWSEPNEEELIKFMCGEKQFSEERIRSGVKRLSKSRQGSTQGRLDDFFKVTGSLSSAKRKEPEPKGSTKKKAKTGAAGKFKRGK
# How it was run: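 Steps: add FEN1 (10 nM reagent) or buffer only; pin compounds; hold 15 min at room temperature; start with substrate, 50 nM final; read at 0 and 15 min; correct, normalize and fit a four-parameter Hill curve.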
# [2] = biological target: M-phase phosphoprotein 8 (Homo sapiens) (UniProt Q99549); test: qHTS Validation Assay for Inhibitors for MPP8 Chromodomain Interactions with Methylated Histone Tails (AID 488949); note: nearly all actives have a fitted effect of over 55% in size; note: potency is the fitted concentration of half-maximal effect
# M-phase phosphoprotein 8 (Homo sapiens), sequence (Q99549 whole entry, looked up): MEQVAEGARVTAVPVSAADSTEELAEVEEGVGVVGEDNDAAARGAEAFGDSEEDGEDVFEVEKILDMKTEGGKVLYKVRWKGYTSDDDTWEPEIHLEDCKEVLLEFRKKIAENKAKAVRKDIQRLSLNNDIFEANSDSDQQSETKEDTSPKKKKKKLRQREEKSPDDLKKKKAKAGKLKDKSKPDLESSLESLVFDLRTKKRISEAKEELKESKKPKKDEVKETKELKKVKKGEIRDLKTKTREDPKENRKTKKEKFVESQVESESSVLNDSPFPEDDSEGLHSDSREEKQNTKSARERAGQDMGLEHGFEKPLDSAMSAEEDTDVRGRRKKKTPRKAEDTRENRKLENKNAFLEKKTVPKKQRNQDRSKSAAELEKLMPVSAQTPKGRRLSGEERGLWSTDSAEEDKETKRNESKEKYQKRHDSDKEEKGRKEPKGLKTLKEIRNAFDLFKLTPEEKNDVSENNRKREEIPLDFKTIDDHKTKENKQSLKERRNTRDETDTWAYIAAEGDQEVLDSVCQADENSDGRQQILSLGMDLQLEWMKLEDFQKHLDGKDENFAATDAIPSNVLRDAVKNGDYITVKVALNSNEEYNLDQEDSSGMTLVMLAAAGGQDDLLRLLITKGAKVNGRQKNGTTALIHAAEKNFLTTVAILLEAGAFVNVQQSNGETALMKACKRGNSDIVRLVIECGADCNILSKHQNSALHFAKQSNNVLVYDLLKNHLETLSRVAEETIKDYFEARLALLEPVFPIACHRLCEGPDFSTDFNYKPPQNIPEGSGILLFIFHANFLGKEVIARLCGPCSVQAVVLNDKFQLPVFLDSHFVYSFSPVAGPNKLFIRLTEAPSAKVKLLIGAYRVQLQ
# How it was run: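 Chemiluminescent proximity assay: histidine-tag capture via nickel acceptor beads, biotin peptide via streptavidin donor beads. Protein and peptide each at 50 nM, pH 7.4, with 30 min incubations at room temperature for complex formation, compound exposure and bead binding.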
# [3] = biological target: Chromobox protein homolog 1 (Homo sapiens) (UniProt P83916); test: qHTS Validation Assay for Inhibitors of HP1-beta Chromodomain Interactions with Methylated Histone Tails (AID 488953); note: potency is the fitted concentration of half-maximal effect; nearly all actives have a fitted effect of over 50% in size
# How it was run: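 Compounds pinned into a preassembled complex of HP1-beta and trimethyl-K9 histone H3(1-18) biotin peptide (50 nM each; PBS pH 7.4, 0.01% Tween-20). After 30 min, bead-based AlphaScreen detection followed.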
# [4] = biological target: Methanococcus maripaludis chaperonin (MmCpn) (UniProt Q6LX38); test: High-Throughput Screening for Modulators of Cytosolic Chaperonin Activity: MmCpn Primary Screen (AID 488978)
# Methanococcus maripaludis chaperonin (MmCpn), sequence (Q6LX38 1-543): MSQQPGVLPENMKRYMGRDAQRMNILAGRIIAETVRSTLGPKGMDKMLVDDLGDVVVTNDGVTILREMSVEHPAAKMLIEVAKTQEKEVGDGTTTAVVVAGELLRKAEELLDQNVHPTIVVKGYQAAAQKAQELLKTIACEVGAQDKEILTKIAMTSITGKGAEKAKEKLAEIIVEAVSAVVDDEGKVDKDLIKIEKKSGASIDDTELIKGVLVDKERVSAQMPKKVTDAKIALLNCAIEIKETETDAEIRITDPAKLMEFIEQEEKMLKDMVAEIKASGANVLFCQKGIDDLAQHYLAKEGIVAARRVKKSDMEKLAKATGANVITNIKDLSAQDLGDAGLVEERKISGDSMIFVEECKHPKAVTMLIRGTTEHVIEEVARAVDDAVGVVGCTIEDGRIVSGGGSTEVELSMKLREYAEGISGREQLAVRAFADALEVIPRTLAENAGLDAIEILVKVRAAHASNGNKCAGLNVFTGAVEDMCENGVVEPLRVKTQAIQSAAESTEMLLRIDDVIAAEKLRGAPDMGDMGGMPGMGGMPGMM
# How it was run: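 HTRF readout (320 nm excitation, 590/665 nm emission) of ADP generated by 50 nM MmCpn hydrolysing 30 uM ATP during 10 min at 37C; compound preincubated 5 min RT.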
# [5] = biological target: D(1A) dopamine receptor (Homo sapiens) (UniProt P21728); test: HTS Assay for Allosteric Agonists of the Human D1 Dopamine Receptor: Primary Screen for Potentiators (AID 488982)
# How it was run: (§1)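 Tetracycline-induced HEK293 T-REx cells force-coupled to calcium signalling were incubated overnight at 30 C and dye-loaded at room temperature. Calcium flux over 180 s after compound addition flagged agonists; a further 180 s read after EC20 dopamine flagged potentiators.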
# [6] = biological target: D(1A) dopamine receptor (Homo sapiens) (UniProt P21728); test: HTS Assay for Allosteric Agonists of the Human D1 Dopamine Receptor: Primary Screen for Antagonists (AID 488983);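 note: calcium flux response to an EC80 dopamine challenge measured with no-wash dye; nearly all actives have a fitted effect of over 65% in size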
# How it was run: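 In this primary screen, compounds are applied to calcium-dye-loaded HEK293 T-REx cells with force-coupled D1 expression induced overnight at 30 C. An EC80 of dopamine follows the 180 s compound phase, and calcium is monitored for a further 180 s.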
# [7] = biological target: ATP-dependent 6-phosphofructokinase (Trypanosoma brucei brucei) (UniProt O15648); test: qHTS Assay to Find Inhibitors of T. brucei phosphofructokinase: hit validation (AID 492961); note: potency is the fitted concentration of half-maximal effect
# How it was run: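 Percent activity derived from corrected luminescence, normalized between 0x and 1x enzyme controls, then fitted to concentration-response curves. Conditions: 1.25 nM PFK, 0.1 mM ATP, 0.5 mM F6P, 45 min RT.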
# [8] = Validation screen for small molecules that induce genotoxicity in human embryonic kidney (HEK293T) cells expressing luciferase-tagged ELG1 (AID 493106)
# How it was run: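 In this validation screen, increased ELG1-luciferase signal flags compounds causing genetic stress. HEK293T reporter cells are treated 16 hr (37 °C, 5% CO2), developed with ONE-Glo for 30 min at room temperature, and imaged on a CCD-based reader.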
# [9] = biological target: Thyrotropin-releasing hormone receptor (Homo sapiens) (UniProt P34981); test: qHTS for Small Molecule Agonists and Allosteric Enhancers of Human TRH Receptor: Validation Screen for Agonists (AID 493127;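 active = calcium activation more than 3 SD above the typical response in the agonist read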;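 note: intracellular calcium rise by fluo-8 fluorescence before TRH EC20 addition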); settings: TRH receptor agonist cell assay; at 2 µM; stronger effect = higher value
# How it was run: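 Kinetic fluorescence assay of agonist-induced calcium release: overnight-plated TRHR cells, room-temperature fluo-8 loading, baseline then compound addition with per-second reads.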
# [10] = Nrf2 qHTS screen for inhibitors: Validation (AID 493153; active = well fitted inhibition curve with a large enough effect in the main read-out, with a control signal flat, not every such curve was filed as active); settings: Potency: luciferase luminescence; viability change: measured here: cytotoxicity max response
# How it was run: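 In this counterscreened reporter format, each well gives two signals: CellTiter-Fluor fluorescence for cytotoxicity and ARE-luciferase luminescence for Nrf2 function. A549 ARE_Fluc cells in 5% FBS OPTI-MEM were exposed to compound titrations for 18-24 h.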
# [11] = qHTS for Inhibitors of Cell Surface uPA Generation: Validation Assay (AID 493164);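 note: RAW 264.7 macrophage cells exposed to compound for 18 h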
# How it was run: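 Compounds are titrated over seven points (2.45 nM–38.3 uM final) onto pre-plated RAW 264.7 cells and incubated for 18 h. Retained intracellular ATP, measured with ATP-Lite, indicates blocked lethal factor entry.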
# [12] = biological target: Galactokinase (Homo sapiens) (UniProt P51570); test: qHTS Validation Assay for Inhibitors of Human Galactokinase (GALK) (AID 493189)
# How it was run: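 Enzyme activity is inferred from ATP consumption: human GALK phosphorylates galactose (100 uM) using 35 uM ATP for 1 h at room temperature, and luciferase-based Kinase-Glo Plus reports unconsumed ATP.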
# [13] = biological target: Peptidyl-prolyl cis-trans isomerase NIMA-interacting 1 (Homo sapiens) (UniProt Q13526); test: qHTS Validation Assay to Find Inhibitors of Pin1 (AID 504536; active = well fitted inhibition curve with a large enough effect in the polarisation, with a control signal flat, not every such curve was filed as active; the % refers to the polarisation; note: potency is the fitted concentration of half-maximal effect)
# Peptidyl-prolyl cis-trans isomerase NIMA-interacting 1 (Homo sapiens), sequence (Q13526 whole entry, looked up): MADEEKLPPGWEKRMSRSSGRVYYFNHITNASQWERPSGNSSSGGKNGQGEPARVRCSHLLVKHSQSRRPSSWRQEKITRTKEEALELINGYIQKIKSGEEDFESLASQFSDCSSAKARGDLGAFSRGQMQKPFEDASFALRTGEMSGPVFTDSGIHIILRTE
# How it was run: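 Fluorescence polarization competition: compounds (titration) displace HiFluor-488-labeled Pin1-1b peptide from Pin1 (0.3 uM final) in pH 7.5 HEPES buffer with DTT, 10 min at room temperature; %Activity normalized to no-enzyme wells, curves fitted.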
# [14] = biological target: Phosphoglycerate kinase, glycosomal (Trypanosoma brucei brucei) (UniProt P07378); test: qHTS Validation Assay to Find Inhibitors of Phosphoglycerate Kinase (AID 504547); note: potency is the fitted concentration of half-maximal effect
# Phosphoglycerate kinase, glycosomal (Trypanosoma brucei brucei), sequence (P07378 whole entry, looked up): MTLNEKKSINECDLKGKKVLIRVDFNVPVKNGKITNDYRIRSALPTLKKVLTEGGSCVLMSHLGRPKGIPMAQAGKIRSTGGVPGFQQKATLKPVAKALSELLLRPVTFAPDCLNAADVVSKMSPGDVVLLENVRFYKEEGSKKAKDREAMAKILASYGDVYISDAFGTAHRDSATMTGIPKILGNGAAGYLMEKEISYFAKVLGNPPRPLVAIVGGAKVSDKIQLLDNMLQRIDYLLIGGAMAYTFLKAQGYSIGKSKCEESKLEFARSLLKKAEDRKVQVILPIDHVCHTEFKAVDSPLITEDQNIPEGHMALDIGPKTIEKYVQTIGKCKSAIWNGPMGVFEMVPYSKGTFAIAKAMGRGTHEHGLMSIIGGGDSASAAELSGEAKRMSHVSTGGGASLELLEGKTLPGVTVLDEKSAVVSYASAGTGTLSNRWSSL
# How it was run: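 In TEA buffer (100mM, pH 7.6) containing 5mM MgCl2 and 0.01% Tween-20, the GAPDH-coupled PGK reaction proceeded for 60 minutes at room temperature before a single luminescence reading using Kinase-Glo Plus.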
# [15] = biological target: Transient receptor potential cation channel subfamily V member 1 (Homo sapiens) (UniProt Q8NER1); test: HTS Assay for Compounds that Act as Enhancers of the Vanilloid Receptor 1 (AID 488979)
# Transient receptor potential cation channel subfamily V member 1 (Homo sapiens), sequence (Q8NER1 whole entry, looked up): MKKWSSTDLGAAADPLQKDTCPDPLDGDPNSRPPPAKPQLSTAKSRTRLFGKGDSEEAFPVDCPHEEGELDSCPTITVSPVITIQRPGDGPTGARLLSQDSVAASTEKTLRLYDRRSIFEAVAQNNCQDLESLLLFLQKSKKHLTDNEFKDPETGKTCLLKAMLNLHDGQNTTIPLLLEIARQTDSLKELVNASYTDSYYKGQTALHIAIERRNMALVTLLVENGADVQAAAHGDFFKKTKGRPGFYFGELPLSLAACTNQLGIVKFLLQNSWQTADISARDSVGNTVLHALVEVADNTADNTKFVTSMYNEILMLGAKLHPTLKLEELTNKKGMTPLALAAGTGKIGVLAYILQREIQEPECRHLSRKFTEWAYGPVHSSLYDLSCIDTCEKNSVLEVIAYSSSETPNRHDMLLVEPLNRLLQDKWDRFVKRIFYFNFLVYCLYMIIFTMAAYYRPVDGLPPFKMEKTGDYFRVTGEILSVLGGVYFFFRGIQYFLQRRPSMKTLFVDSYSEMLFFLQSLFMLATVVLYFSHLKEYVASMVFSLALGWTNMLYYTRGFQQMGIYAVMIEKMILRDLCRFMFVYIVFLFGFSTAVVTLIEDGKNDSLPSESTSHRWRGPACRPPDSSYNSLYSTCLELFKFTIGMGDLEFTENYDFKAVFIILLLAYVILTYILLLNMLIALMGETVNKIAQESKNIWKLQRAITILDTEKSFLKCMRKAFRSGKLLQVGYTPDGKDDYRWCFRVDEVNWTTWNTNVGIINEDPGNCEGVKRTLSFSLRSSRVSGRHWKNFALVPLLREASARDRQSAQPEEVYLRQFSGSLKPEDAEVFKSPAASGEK
# How it was run: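 TRPV1-expressing cells loaded with Fluo-8 calcium dye; compounds added and calcium influx read kinetically for 3 min (agonist phase), then capsaicin at EC20 added and read 2 min more for enhancement. Fluorescence ex 480/em 520 nm.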
# [16] = biological target: D(1A) dopamine receptor (Homo sapiens) (UniProt P21728); test: HTS Assay for Allosteric Agonists of the Human D1 Dopamine Receptor: Primary Screen for Agonists (AID 488981)
# How it was run: as §1
# [17] = biological target: ATPase family AAA domain-containing protein 5 (Homo sapiens) (UniProt Q96QE3); test: Validation screen for small molecules that inhibit ELG1-dependent DNA repair in human embryonic kidney (HEK293T) cells expressing luciferase-tagged ELG1 (AID 493107);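 note: cells co-treated with the DNA-damaging agent 5-fluorouridine alongside compound; series mostly up to about 46 µM; inhibitors lower the ELG1-luciferase luminescence signal; nearly all actives have a fitted effect of over 70% in size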
# ATPase family AAA domain-containing protein 5 (Homo sapiens), sequence (Q96QE3 whole entry, looked up, the tested form may be a part): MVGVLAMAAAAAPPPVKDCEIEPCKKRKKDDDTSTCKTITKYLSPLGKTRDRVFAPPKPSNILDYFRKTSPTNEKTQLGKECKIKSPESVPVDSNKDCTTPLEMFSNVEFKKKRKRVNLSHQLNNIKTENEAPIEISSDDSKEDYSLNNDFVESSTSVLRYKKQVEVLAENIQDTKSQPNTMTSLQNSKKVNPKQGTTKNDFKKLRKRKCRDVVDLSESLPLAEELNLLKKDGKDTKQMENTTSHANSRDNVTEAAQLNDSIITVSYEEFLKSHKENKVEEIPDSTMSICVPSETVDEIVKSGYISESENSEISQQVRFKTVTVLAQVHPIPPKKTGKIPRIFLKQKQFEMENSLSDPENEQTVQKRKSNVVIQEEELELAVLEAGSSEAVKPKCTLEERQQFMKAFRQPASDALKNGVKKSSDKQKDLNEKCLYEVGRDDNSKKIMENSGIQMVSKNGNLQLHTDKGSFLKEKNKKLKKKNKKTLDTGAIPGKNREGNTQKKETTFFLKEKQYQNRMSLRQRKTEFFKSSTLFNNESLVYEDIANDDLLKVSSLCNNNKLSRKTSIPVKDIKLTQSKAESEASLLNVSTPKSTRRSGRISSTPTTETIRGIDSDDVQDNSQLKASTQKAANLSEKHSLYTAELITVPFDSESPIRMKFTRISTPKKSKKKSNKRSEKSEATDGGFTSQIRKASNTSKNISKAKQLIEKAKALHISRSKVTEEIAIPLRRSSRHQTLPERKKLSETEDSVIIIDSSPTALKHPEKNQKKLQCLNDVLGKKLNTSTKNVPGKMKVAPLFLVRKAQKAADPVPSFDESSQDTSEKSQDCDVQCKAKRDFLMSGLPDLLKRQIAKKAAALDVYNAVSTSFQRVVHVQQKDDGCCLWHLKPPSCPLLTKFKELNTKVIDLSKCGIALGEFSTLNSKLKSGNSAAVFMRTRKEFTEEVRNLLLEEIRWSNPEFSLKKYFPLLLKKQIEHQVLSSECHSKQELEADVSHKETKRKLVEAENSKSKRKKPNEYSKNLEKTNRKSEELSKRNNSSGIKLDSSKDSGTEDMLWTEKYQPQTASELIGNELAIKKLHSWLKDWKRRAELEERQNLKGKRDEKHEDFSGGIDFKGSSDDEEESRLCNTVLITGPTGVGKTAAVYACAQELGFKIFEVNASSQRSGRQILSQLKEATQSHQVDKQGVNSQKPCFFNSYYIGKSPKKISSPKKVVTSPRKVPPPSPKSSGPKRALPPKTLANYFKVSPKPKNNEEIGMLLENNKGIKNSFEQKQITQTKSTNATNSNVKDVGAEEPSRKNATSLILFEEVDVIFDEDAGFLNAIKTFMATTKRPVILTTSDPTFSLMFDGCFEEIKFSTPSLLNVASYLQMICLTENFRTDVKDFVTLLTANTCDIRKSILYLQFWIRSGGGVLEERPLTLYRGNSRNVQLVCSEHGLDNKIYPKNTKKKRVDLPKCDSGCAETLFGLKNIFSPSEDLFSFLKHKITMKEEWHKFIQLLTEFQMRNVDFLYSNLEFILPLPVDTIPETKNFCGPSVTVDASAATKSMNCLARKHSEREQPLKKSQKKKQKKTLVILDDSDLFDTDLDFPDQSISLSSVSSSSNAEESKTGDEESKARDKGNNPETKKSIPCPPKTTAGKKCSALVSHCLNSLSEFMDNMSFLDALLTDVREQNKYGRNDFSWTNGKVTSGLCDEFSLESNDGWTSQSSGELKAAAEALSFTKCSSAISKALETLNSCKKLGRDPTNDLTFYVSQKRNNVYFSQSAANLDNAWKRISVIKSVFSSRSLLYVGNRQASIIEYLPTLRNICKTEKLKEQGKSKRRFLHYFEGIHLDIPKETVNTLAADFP
# How it was run: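 Compounds reducing 5-fluorouridine-driven ELG1-luciferase signal in HEK293T cells were scored; exposure lasted 16 hr at 37 °C with luminescence detected via ONE-Glo.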
# [18] = Validation screen for small molecules that induce DNA re-replication in SW480 colon adenocarcinoma cells (AID 504364)
# How it was run: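 Hoechst-stained SW480 nuclei, imaged at 405 nm excitation after 48 hr compound exposure, were counted for elevated DNA content as the re-replication signal.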
# [19] = biological target: Thyrotropin receptor (Homo sapiens) (UniProt P16473); test: qHTS Assay for Antagonists of the Thyroid Stimulating Hormone Receptor (AID 488980); note: series mostly up to about 58 µM
# How it was run: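 Inhibition of TSH-stimulated cAMP accumulation was quantified by homogeneous time-resolved FRET in TSHR-transfected HEK293 cells. Agonist: TSH, 4 nM final (EC80).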
Structure (SMILES),Potency [1],Potency [2],Potency [3],outcome [4],Potency [5],Potency [6],Potency [7],Potency [8],activation [9],Potency [10],viability change [10] [%],outcome [11],outcome [12],Potency [13],Potency [14],outcome [15],Potency [16],Potency [17],Potency [18],outcome [19]
O=c1c2ccccc2[se]n1-c1ccccc1,inactive,5.01 µM (active) and 2.99 µM (active),25.1 µM (active),inactive,inactive,inactive,11.2 µM (active),inactive,3.06% (inactive),inactive,3.13,inactive,inactive,inactive,inactive,,,,,
CC(N)[C@H](O)c1ccc(O)c(O)c1 (stereo partly specified),2.67 µM (active),29.9 µM (active),,inactive,inactive,inactive,,inactive,1.12% (inactive),inactive,-3.08,inactive,inactive,13.5 µM (active),7.57 µM (active),inactive,inactive,inactive,inactive,
CC(=O)OCC1=C(C(=O)O)N2C(=O)[C@@H](NC(=O)CCC[C@@H](N)C(=O)O)[C@H]2SC1,inactive,inactive,,inactive,,inactive,,inactive,,inactive,1.57,,,inactive,inactive,,inactive,,,
CCCN1CC[C@@H]2c3cc(O)ccc3CC[C@@H]21,inactive,inactive,,inactive,inactive,,,,-5.31% (inactive),inactive,9.01,inactive,inactive,inactive,inactive,inactive,inactive,inactive,inactive,
CCS(=O)(=O)Nc1cccc(C(=C2CCCCC2)c2cnc[nH]2)c1,inactive,inactive,,inactive,,inactive,,inactive,-5.69% (inactive),inactive,1.78,inactive,inactive,inactive,inactive,inactive,inactive,,inactive,inactive
C[C@H](N)Cc1cccc(C(F)(F)F)c1,inactive,inactive,,inactive,inactive,inactive,,inactive,,inactive,-8.9,inactive,,inactive,inactive,,inactive,inactive,,
C[N+](C)(C)CC#CCN1CCCC1=O,inactive,inactive,,inactive,,inactive,,,57.8% (active),inactive,2.69,inactive,inactive,inactive,inactive,inactive,,inactive,inactive,inactive
